Results on 24 compounds are retold here after PubChem BioAssay (EPA / NIEHS).

By AC50 is commonly meant the concentration giving half of the maximal activity seen.

Experiment [1] can be described thus: ATG_TAL_CIS: Attagene CIS-FACTORIAL HepG2 Assay for human TAL Basal Promoter (AID 2282966).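 Note: background control endpoint measuring basal TAL promoter reporter mRNA not a specific factor.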 The following applies: HepG2 Attagene cis-factorial TAL promoter reporter; actives raise or lower the signal. The procedure, abridged:
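HepG2 cells were transiently transfected with promoter-driven multiplexed reporter units and dosed for 24 h. Reporter mRNA was measured by RT-PCR with capillary electrophoresis fluorescence; bidirectional fits used DMSO as baseline, serving as a background control.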

Experiment [2] is described as follows: ATG_TGFb_CIS: Attagene CIS-FACTORIAL HepG2 Assay for human Transforming Growth Factor (TGF) (AID 2282967). Conditions: HepG2 Attagene CIS TGFb reporter, mRNA transcription; actives raise or lower the signal. An outline of the steps:
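Liver HepG2 line, cis-factorial reporter panel, 24 h dosing. Quantitation: RT-PCR products labeled with 6-FAM, cut with HpaI, resolved by capillary electrophoresis; DMSO-referenced bidirectional analysis.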

The nature of experiment [3]: ATG_VDRE_CIS: Attagene CIS-FACTORIAL HepG2 Assay for human Vitamin D Receptor Element (VDRE) (AID 2282968). Conditions: HepG2 VDRE cis-reporter transcription, actives raise or lower the signal. The procedure, abridged:
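Transiently transfected HepG2 cells carrying cis-regulated reporter transcription units were exposed for 24 h. Reporter mRNA was measured by RT-PCR with fluorescent labelling and capillary electrophoresis, and fitted in both directions against DMSO.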

Experiment [4] concerns the target Nuclear receptor subfamily 1 group I member 3 (Homo sapiens) (UniProt Q14994). The experiment in a line: ATG_CAR_TRANS: Attagene TRANS-FACTORIAL HepG2 Assay for human Constitutive Androstane Receptor (CAR) (AID 2282969; active = hit-call score of the fitted dose curve at least 0.9, where 1 is the maximum;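 note: activators raise reporter mRNA above DMSO so AC50 marks induction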). Conditions: HepG2 Attagene TRANS-FACTORIAL CAR reporter. The procedure, abridged:
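HepG2 cells transiently transfected with GAL4-UAS reporter units; TRANS format reads activity of exogenous chimeric NR-Gal4 protein. After 24 h dosing, reporter mRNA quantified by RT-PCR, 6-FAM labelling and capillary electrophoresis; gain of signal fitted against DMSO.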

Experiment [5] concerns the target Steroid hormone receptor ERR1 (Homo sapiens) (UniProt P11474). The experiment in a line: ATG_ERRa_TRANS: Attagene TRANS-FACTORIAL HepG2 Assay for human Estrogen-Related Receptor alpha (ERRa) (AID 2282971; active = hit-call score of the fitted dose curve at least 0.9, where 1 is the maximum). Conditions: HepG2 Attagene TRANS reporter, ERRa transactivation. An outline of the steps:
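HepG2 cells transiently transfected with multiplexed GAL4-UAS reporter units reading chimeric ERRa-Gal4 activity; 24 h compound exposure. Reporter mRNA measured by RT-PCR, 6-FAM labelling, HpaI digest and capillary electrophoresis; gain of signal fitted versus DMSO baseline.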

Experiment [6] addresses X-box-binding protein 1 (Homo sapiens) (UniProt P17861). The experiment in a line: ATG_Xbp1_CIS: Attagene CIS-FACTORIAL HepG2 Assay for human X-box Binding Protein 1 (XBP1) (AID 2282972). The following applies: HepG2 XBP1 cis-element reporter, Attagene multiplex; actives raise or lower the signal. An outline of the steps: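 HepG2, transient MRTU transfection (cis-promoter driven), 24 h compound exposure. Total RNA → oligo(dT) RT → PCR → 6-FAM labeling → HpaI cut → CE. Bidirectional fit vs DMSO.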

Experiment [7] can be described thus: ATG_M_19_TRANS: Attagene TRANS-FACTORIAL HepG2 Assay for M19 Transcription Factor (Internal Marker) (AID 2282974; active = hit-call score of the fitted dose curve at least 0.9, where 1 is the maximum). The following applies: HepG2 Attagene TRANS-FACTORIAL M19 internal marker reporter. An outline of the steps:
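Using RT-PCR and capillary electrophoresis, reporter mRNA from transiently transfected human HepG2 cells was quantified following 24 h exposure; activity was fitted in the positive direction against DMSO.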

The nature of experiment [8]: ATG_GAL4_TRANS: Attagene TRANS-FACTORIAL HepG2 Assay for GAL4 (Internal Marker) (AID 2282976; active = hit-call score of the fitted dose curve at least 0.9, where 1 is the maximum). Conditions: HepG2 Attagene TRANS GAL4 internal marker reporter. An outline of the steps: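 HepG2 cells transiently transfected with multiplexed GAL4-UAS reporter constructs were dosed for 24 h. Reporter mRNA was measured by RT-PCR, 6-FAM primer extension, HpaI digestion and capillary electrophoresis, and gain of signal was fitted relative to DMSO.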

The target in experiment [9] is Estrogen-related receptor gamma (Homo sapiens) (UniProt P62508). Description: ATG_ERRg_TRANS: Attagene TRANS-FACTORIAL HepG2 Assay for human Estrogen-Related Receptor gamma (ERRg) (AID 2282977; active = hit-call score of the fitted dose curve at least 0.9, where 1 is the maximum;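 note: hits increase reporter signal over DMSO so potencies reflect activators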). Conditions: HepG2 Attagene TRANS reporter, ERRg transactivation. The procedure, abridged:
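HepG2 cells transiently transfected with multiplexed GAL4-UAS reporter units driven by chimeric NR-Gal4 proteins; 24 h exposure. Reporter mRNA quantified by RT-PCR, fluorescent labelling, HpaI digestion and capillary electrophoresis; gain of signal vs DMSO.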

The target of experiment [10] is Estrogen receptor (Homo sapiens) (UniProt P03372). Description: ATG_ERa_TRANS: Attagene TRANS-FACTORIAL HepG2 Assay for human Estrogen Receptor alpha (ERa) (AID 2282970; active = hit-call score of the fitted dose curve at least 0.9, where 1 is the maximum). The following applies: HepG2 Attagene TRANS ERa GAL4 reporter, mRNA. The procedure, abridged: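 HepG2 cells transiently transfected with multiplexed GAL4-UAS reporter units; ERa activity read via exogenous chimeric NR-Gal4 protein. After 24 hour compound exposure, reporter mRNA measured by RT-PCR with 6-FAM labelling and capillary electrophoresis; gain-of-signal fitted relative to DMSO.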

Where “and” joins values, the source holds several entries; their conditions need not be identical. Equal entries are not always repeated. Records with an inconclusive call do not appear. A structure can be active in one record and inactive in another. Calls of active or inactive are those of the source. Rule for the calls, unless noted: active = hit-call score of the fitted dose curve at least 0.9, where 1 is the maximum; inactive = score below 0.9.

Chain of Estrogen receptor (Homo sapiens) (P03372 whole entry, looked up, the tested form may be a part): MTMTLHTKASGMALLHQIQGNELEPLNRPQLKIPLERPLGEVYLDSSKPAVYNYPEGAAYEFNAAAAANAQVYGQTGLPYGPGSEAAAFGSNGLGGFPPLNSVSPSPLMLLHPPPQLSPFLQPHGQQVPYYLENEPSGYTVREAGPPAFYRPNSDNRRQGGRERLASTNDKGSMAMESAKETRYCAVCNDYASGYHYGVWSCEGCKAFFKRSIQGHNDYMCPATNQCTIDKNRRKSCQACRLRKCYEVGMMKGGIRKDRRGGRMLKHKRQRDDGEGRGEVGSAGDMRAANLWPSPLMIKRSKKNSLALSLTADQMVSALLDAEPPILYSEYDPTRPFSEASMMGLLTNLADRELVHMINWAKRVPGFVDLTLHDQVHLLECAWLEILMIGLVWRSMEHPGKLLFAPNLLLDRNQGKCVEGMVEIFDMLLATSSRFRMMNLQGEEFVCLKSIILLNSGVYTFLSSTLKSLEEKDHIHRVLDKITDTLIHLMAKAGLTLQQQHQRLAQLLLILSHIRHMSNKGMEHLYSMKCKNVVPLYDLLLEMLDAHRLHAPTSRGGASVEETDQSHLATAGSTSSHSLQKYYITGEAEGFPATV
Chain of X-box-binding protein 1 (Homo sapiens) (P17861 whole entry, looked up): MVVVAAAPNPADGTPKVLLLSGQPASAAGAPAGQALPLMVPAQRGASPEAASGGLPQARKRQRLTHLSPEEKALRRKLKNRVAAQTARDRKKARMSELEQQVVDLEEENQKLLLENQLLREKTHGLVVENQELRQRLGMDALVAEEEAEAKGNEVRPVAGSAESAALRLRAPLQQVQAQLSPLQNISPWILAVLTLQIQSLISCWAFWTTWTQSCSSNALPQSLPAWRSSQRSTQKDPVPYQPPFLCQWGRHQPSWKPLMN
Chain of Estrogen-related receptor gamma (Homo sapiens) (P62508 whole entry, looked up, the tested form may be a part): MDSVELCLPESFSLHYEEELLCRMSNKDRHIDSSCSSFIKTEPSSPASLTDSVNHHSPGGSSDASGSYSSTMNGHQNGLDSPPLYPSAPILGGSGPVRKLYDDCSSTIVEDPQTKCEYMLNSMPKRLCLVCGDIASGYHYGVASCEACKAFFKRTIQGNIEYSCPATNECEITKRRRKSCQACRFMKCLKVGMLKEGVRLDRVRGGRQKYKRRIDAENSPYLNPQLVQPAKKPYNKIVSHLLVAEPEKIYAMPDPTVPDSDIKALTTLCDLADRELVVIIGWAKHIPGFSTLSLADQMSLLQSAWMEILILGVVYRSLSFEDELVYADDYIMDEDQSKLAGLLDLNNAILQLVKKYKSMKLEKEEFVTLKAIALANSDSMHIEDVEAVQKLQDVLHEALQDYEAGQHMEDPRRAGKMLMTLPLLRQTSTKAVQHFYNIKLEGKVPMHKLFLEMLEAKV
Chain of Steroid hormone receptor ERR1 (Homo sapiens) (P11474 whole entry, looked up, the tested form may be a part): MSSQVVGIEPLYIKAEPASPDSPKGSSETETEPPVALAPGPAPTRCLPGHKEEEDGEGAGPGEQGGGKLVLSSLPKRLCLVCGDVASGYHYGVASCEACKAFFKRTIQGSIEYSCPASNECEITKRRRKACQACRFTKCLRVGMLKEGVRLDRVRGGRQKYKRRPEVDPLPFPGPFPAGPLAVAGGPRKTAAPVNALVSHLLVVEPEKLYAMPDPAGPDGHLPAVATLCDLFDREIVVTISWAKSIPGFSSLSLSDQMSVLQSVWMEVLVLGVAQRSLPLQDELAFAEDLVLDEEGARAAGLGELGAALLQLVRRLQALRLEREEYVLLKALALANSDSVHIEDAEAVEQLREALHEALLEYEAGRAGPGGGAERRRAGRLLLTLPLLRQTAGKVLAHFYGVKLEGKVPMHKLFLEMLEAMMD
Chain of Nuclear receptor subfamily 1 group I member 3 (Homo sapiens) (Q14994 whole entry, looked up, the tested form may be a part): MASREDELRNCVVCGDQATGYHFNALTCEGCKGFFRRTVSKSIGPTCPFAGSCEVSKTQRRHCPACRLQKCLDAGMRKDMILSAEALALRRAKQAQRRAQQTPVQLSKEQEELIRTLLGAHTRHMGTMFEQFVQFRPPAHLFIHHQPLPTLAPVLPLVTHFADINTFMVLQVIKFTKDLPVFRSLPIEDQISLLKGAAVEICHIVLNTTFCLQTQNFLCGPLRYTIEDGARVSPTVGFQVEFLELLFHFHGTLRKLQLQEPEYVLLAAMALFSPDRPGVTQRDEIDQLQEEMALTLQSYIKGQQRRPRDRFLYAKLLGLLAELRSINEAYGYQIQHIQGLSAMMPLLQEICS

For `CCCCOCC1CO1` (stereo not drawn), the compound was called inactive in [1], in experiment [2], in [3], in experiment [4], in [5] and in experiment [6]. The outcome in experiment [7], in experiment [8] and in experiment [9] was inactive.

Consider `CSC(C)(C)C=NO`, for which the call in experiment [1], in experiment [2], in experiment [3], in experiment [4] and in experiment [6] was inactive.

Take `CNC(=O)Oc1ccc(N(C)C)c(C)c1`: the outcome in [1], in [2], in [3], in experiment [4], in experiment [10] and in experiment [6] was inactive. For the same compound, the result in experiment [7] and in experiment [9] was inactive.

On to `Oc1ccc(I)cc1`, for which the compound was classed as inactive in experiment [1], in [2], in experiment [3], in experiment [6] and in [7]. Further, in experiment [10], the AC50 was 19.7 µM (active).

On to `OCC(F)(F)OC(F)(F)C(F)(F)OC(F)(F)CO`, for which the result in [1], in experiment [2], in [3] and in experiment [6] was inactive. Besides, the AC50 in [10] is 9.78 µM (active).

On to `CCCCC(CC)COP(=O)(Oc1ccccc1)Oc1ccccc1` (stereo not drawn), for which the result in experiment [1], in [2] and in [7] was inactive. The AC50 is 0.866 µM (active) in experiment [3], 1.16 µM (active) in [10] and 100 µM (active) in experiment [6].

For `O=[N+]([O-])c1cc(Cl)ccc1Cl`, the outcome in experiment [1], in experiment [2], in experiment [3], in experiment [10] and in experiment [6] was inactive.

As for `CCOP(=S)(OCC)SCSCC`, the compound was classed as inactive in experiment [1], in [2] and in experiment [6]. For the same compound, the AC50 in [3] is 35.4 µM (active); in experiment [10], 27.4 µM (active).

For the compound `O=S(=O)(F)C(F)(F)C(F)(F)C(F)(F)C(F)(F)C(F)(F)C(F)(F)C(F)(F)C(F)(F)F`, the compound was classed as inactive in experiment [1], in experiment [2], in experiment [3], in [10], in experiment [5] and in experiment [6]. Also, the result in experiment [7] and in [9] was inactive.

As to `FC(F)(F)C(F)(C(F)(F)F)C(F)(F)C(F)(F)CC1CO1` (stereo not drawn), the compound was called inactive in [1], in experiment [2], in experiment [3], in [10] and in experiment [6].

`CC(O)C(F)(F)C(F)(F)F` (stereo not drawn): the result in experiment [1], in experiment [2], in experiment [3], in experiment [4], in [10] and in experiment [5] was inactive. In addition, the compound was classed as inactive in experiment [6], in [7], in experiment [8] and in experiment [9].

As for `O=[N+]([O-])c1ccc(Cl)c(Cl)c1`, the call in [1], in experiment [2], in [3], in experiment [10], in experiment [5] and in experiment [6] was inactive. The compound was classed as inactive in experiment [7] and in experiment [9].

In the case of `CCOC(=O)c1ccccc1C(=O)OCC`, the call in [1], in experiment [2], in experiment [3], in [10], in [5] and in experiment [6] was inactive. Also, the result in experiment [8] and in experiment [9] was inactive.

Consider `COC(=O)C(F)(F)C(F)(F)OC(F)(C(F)(F)F)C(F)(F)OC(F)=C(F)F` (stereo not drawn), for which the compound was called inactive in experiment [1], in [2], in [3], in experiment [10], in experiment [5] and in [6]. The result in experiment [7], in experiment [8] and in [9] was inactive. Also, the AC50 was 87.4 µM (active) in [2]; 18.3 µM (active) in experiment [3]; 30.3 µM (active) and 13.7 µM (active) in [10].

In the case of `O=C(O)C(F)(OC(F)(F)C(F)(F)C(F)(F)F)C(F)(F)F` (stereo not drawn), the result in experiment [1], in [2], in experiment [3], in experiment [4], in [10] and in experiment [5] was inactive. The call in experiment [6], in experiment [7], in experiment [8] and in experiment [9] was inactive.

For `CCOP(=S)(Oc1ccc([N+](=O)[O-])cc1)c1ccccc1` (stereo not drawn), the outcome in experiment [1], in experiment [2], in experiment [5], in experiment [6] and in experiment [9] was inactive. Also, the figures for the AC50 in experiment [3] and in experiment [10] were 6.46 µM (active) and 3.9 µM (active), respectively.

Turning to `CCOP(=S)(NC(C)C)Oc1ccccc1C(=O)OC(C)C` (stereo not drawn), the outcome in experiment [1], in experiment [2], in [4], in experiment [5], in experiment [6] and in [9] was inactive. In addition, the AC50 in experiment [3] was 1.5 µM (active); in experiment [10], 3.51 µM (active).

`c1ccc(OP(Oc2ccccc2)Oc2ccccc2)cc1`: the outcome in experiment [1], in [2], in experiment [3], in experiment [4], in experiment [6] and in [7] was inactive. The half-maximal activity concentration (AC50) in [10] is 74.9 µM (active).

Take `O=C(O)C=CC(F)(C(F)(F)F)C(F)(F)F`: the compound was classed as inactive in experiment [1], in experiment [2], in experiment [3], in experiment [10], in experiment [5] and in experiment [6].

On to `NC(=O)C(F)(F)C(F)(F)F`, for which the compound was classed as inactive in [1], in experiment [2], in experiment [3], in experiment [10], in [5] and in experiment [6]. Further, the compound was called inactive in [7], in [8] and in experiment [9].

Consider `c1ccc2c(c1)sc1ccccc12`, for which the compound was called inactive in experiment [1], in [2], in [3], in [5], in experiment [6] and in experiment [7]. Further, the AC50 in [10] was 63.7 µM (active).

For the compound `Nc1ccc2ccccc2c1`, the compound was classed as inactive in [1], in experiment [2], in experiment [3], in [10], in experiment [5] and in experiment [6]. In addition, the compound was classed as inactive in experiment [7], in [8] and in experiment [9].

`Clc1ccc(Oc2ccccc2)cc1`: the call in [1], in experiment [2], in experiment [3] and in experiment [6] was inactive. The AC50 in experiment [10] was 41.7 µM (active).

In the case of `OCC(F)(F)OC(F)(F)C(F)(F)OC(F)(F)C(F)(F)OC(F)(F)F`, the outcome in [1], in [2], in experiment [3], in [4], in experiment [5] and in [6] was inactive. Moreover, the outcome in experiment [7], in experiment [8] and in experiment [9] was inactive. Also, the AC50 in experiment [10] is 6.04 µM (active) and 4.34 µM (active).
